Test results from PubChem BioAssay (NCATS).
Inconclusive results are not listed. Unmarked numbers belong to inactive results. Calls of active or inactive are those of the source. Calls follow the shape of the full dose curve.

Assay: Cell Viability - HepG2 (AID 433);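 also: potency for ATP loss meaning cytotoxicity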
Details: qHTS
Source text: NIH Chemical Genomics Center [NCGC]
NIH Molecular Libraries Screening Centers Network [MLSCN]
National Institutes of Environmental Health Sciences [NIEHS]
National Toxicology Program [NTP]
We have developed a 1536-well cell-based assay for quantitative high throughput screening (qHTS) against a number of cell lines to determine in vitro cytotoxicity of small molecules. This particular assay uses the HepG2 cell line which is derived from hepatocellular carcinoma.
NCGC Assay Protocol Summary:
The CellTiter-Glo luminescent cell viability assay (Promega) is a homogeneous method to measure the number of viable cells in culture. The end point readout of this assay is based on quantitation of intracellular ATP, an indicator of metabolic activity, using the luciferase reaction. Luciferase catalyzes the oxidation of beetle Luciferin to oxyluciferin and light in the presence of ATP. The luminescent signal is proportional to amount of ATP present.
Using the CellTiter-Glo luminescent cell viability assay, the amount of cellular ATP was measured in the HepG2 cell line with complete culture medium following compound treatment for 40 hours. The assay was performed in opaque white Kalypsys 1536-well plates. In the screen, tamoxifen and doxorubicin were used as positive controls. Library compounds were measured for their ability to cause acute toxicity in the cell line, as reflected by a decrease in intracellular ATP levels, in a concentration-dependent manner. Data were normalized to the controls for basal activity (DMSO only) and 100% inhibition (100 uM tamoxifen). AC50 values were determined from concentration-response data modeled with the standard Hill equation.
qHTS protocol fo CellTiter Glo HepG2 cellular assay
[Step] [Parameter] [Value] [Description]
1. Reagent; 5 uL; 1500 HepG2 cells/well
2. Time; 5 hr; 37 °C incubation
4. Controls; 23 nL; Tamoxifen 0.34 uM to 100 uM & Doxorubicin 0.02 nM to 100 uM
5. Time; 40 hr; 37 °C incubation
6. Reagent; 5 uL; CellTiter Glo reagent
7. Time; 20 min; Room Temperature
8. Detection; Luminescence; Viewlux plate reader
Keywords: cell viability, cytotoxicity, HepG2 cell line, luminescence, NTPHTS, NTPHTS_NCGC, NIEHS, EPA, DSSTox, MLSMR, MLSCN, NIH Roadmap, qHTS, NCGC
Potency is read from the fitted curve at half-maximal effect.

| SMILES | Potency |
| --- | --- |
| CC(C)=O | > 92 µM |
| CC1=C2[C@@H]([C@H](C)CC[C@H]2/C=C(\C)C(=O)O)[C@H](O)C1 | > 92 µM |
| Nc1ccn([C@H]2CS[C@@H](CO)O2)c(=O)n1 | > 92 µM |
| CCCCCCCC(=O)O | > 92 µM |
| O=S(=O)(O)O | > 92 µM |
| O=C(O)CCC(=O)C(=O)O | > 92 µM |
| CCOc1ccc2c(c1)C(C)=CC(C)(C)N2 | > 92 µM |
| CCOC(C)=O | > 92 µM |
| CC(C)(C)NC(=O)[C@@H]1C[C@@H]2CCCC[C@@H]2CN1C[C@@H](O)[C@H](Cc1ccccc1)NC(=O)[C@H](CC(N)=O)NC(=O)c1ccc2ccccc2n1 | 65.4 µM (active) |
| O=CCCCC=O | > 92 µM |
| IC(I)I | > 92 µM |
| CCCCCCCC/C=C\CCCCCCCC(=O)O | > 92 µM |
| CCCCC/C=C\C/C=C\CCCCCCCC(=O)O | > 92 µM |
| CC1=C(/C=C/C(C)=C/C=C/C(C)=C/CO)C(C)(C)CCC1 | > 92 µM |
| Cc1ccccc1 | > 92 µM |
| CC(O)CO (stereo unspecified) | > 92 µM |
